Test results published in PubChem BioAssay (EPA / NIEHS).
Results filed as inconclusive are left out. More than one record can exist for a structure, and the calls need not agree. Active and inactive are the calls of the source. How the source made its calls, unless noted: active means hit-call score of the fitted dose curve at least 0.9, where 1 is the maximum; inactive means score below 0.9.

How the values were obtained:
[1] = ATG_PPRE_CIS: Attagene CIS-FACTORIAL HepG2 Assay for human Peroxisome Proliferator-activated Response Element (PPRE) (AID 2282958); conditions: HepG2 PPRE cis-element reporter, Attagene transcription factor profiling; actives raise or lower the signal
Procedure, shortened: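 Measured endpoint: PPRE-controlled reporter mRNA, detected by RT-PCR and capillary electrophoresis fluorescence, from transiently transfected HepG2 cells 24 h after dosing. Curves fitted in both directions using DMSO baseline.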

[2] = ATG_RORE_CIS: Attagene CIS-FACTORIAL HepG2 Assay for human RAR-related Orphan Receptor Element (RORE) (AID 2282959); conditions: HepG2 Attagene cis-factorial RORE reporter, mRNA; actives raise or lower the signal
Procedure, shortened: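 Transiently transfected HepG2 reporter cells were treated 24 h. Reporter transcripts were detected by RT-PCR and capillary electrophoresis, with bidirectional fitting against DMSO.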

[3] = ATG_Sox_CIS: Attagene CIS-FACTORIAL HepG2 Assay for human SRY-box transcription factor (SOX) (AID 2282960); conditions: HepG2 Attagene cis-factorial SOX reporter, mRNA; actives raise or lower the signal
Procedure, shortened: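 Gain- or loss-of-signal endpoint, fitted bidirectionally with DMSO as negative control. Based on reporter mRNA from transfected HepG2 cells harvested 24 h post-treatment and quantified via RT-PCR and capillary electrophoresis.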

[4] = molecular target: Transcription factor Sp1 (Homo sapiens) (UniProt P08047); test: ATG_Sp1_CIS: Attagene CIS-FACTORIAL HepG2 Assay for human Specificity Protein 1 (Sp1) (AID 2282961); conditions: HepG2 Sp1 cis-reporter transcription, actives raise or lower the signal
Procedure, shortened: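 Endpoint reflects endogenous Sp1 transcriptional activity, not an exogenous fusion protein: HepG2 cells with transfected cis-regulated reporters, 24 h dosing, RT-PCR/capillary electrophoresis mRNA read-out, DMSO-normalised bidirectional fit.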

[5] = ATG_SREBP_CIS: Attagene CIS-FACTORIAL HepG2 Assay for human Sterol Regulatory Element Binding (SREBP) (AID 2282962); conditions: HepG2 Attagene cis-factorial SREBP reporter, mRNA; actives raise or lower the signal
Procedure, shortened: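 Readout: fluorescent reporter-transcript peaks resolved by capillary electrophoresis after RT-PCR. Cells were human HepG2 carrying transfected cis-promoter reporter constructs, dosed for 24 h. Gain or loss of signal was fitted against DMSO controls.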

[6] = molecular target: Signal transducer and activator of transcription 3 (Homo sapiens) (UniProt P40763); test: ATG_STAT3_CIS: Attagene CIS-FACTORIAL HepG2 Assay for human Signal Transducer and Activator of Transcription 3 (STAT3) (AID 2282963); conditions: HepG2, Attagene cis-factorial STAT3 reporter transcription; actives raise or lower the signal
Procedure, shortened: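 Cis-factorial format: endogenous transcription factors in HepG2 drive transfected reporter units. After 24 h treatment, reporter RNA was reverse-transcribed, amplified, FAM-labelled and HpaI-digested before CE analysis; activity scored in both directions against DMSO.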

[7] = ATG_TA_CIS: Attagene CIS-FACTORIAL HepG2 Assay for human TA Basal Promoter (AID 2282964); conditions: HepG2 Attagene CIS-factorial TA basal promoter reporter; actives raise or lower the signal
Procedure, shortened: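 Transfected HepG2, 24 h compound exposure; RNA → RT-PCR → FAM primer extension → HpaI cut → CE fluorescence. Gain/loss-of-signal fitted against DMSO negative control. Background-control readout.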

[8] = ATG_TCF_b_cat_CIS: Attagene CIS-FACTORIAL HepG2 Assay for human T-Cell-Factor with beta-catenin (TCF/b-cat) (AID 2282965); conditions: HepG2 TCF/beta-catenin cis-reporter transcription, actives raise or lower the signal
Procedure, shortened: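 Endogenous transcription factor activity is captured through cis-promoter reporter constructs transiently introduced into human HepG2 liver cells. Induced reporter mRNA is measured after 24 h and fitted bidirectionally relative to DMSO.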

[9] = ATG_TGFb_CIS: Attagene CIS-FACTORIAL HepG2 Assay for human Transforming Growth Factor (TGF) (AID 2282967); conditions: HepG2 Attagene CIS TGFb reporter, mRNA transcription; actives raise or lower the signal
Procedure, shortened: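 Readout: fluorescently labeled reporter cDNA fragments resolved by capillary electrophoresis after RT-PCR. Transfected HepG2 cells dosed for 24 h; endogenous TF activity at TGFB1-linked cis element; gain or loss fitted relative to DMSO.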

[10] = ATG_VDRE_CIS: Attagene CIS-FACTORIAL HepG2 Assay for human Vitamin D Receptor Element (VDRE) (AID 2282968); conditions: HepG2 VDRE cis-reporter transcription, actives raise or lower the signal
Procedure, shortened: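 Measures endogenous factor activity through cis-element-driven reporter transcripts in transiently transfected HepG2. Cells are treated 24 h; reporter mRNA is quantified by RT-PCR and capillary electrophoresis; fitting is bidirectional.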

[11] = molecular target: Estrogen receptor (Homo sapiens) (UniProt P03372); test: ATG_ERa_TRANS: Attagene TRANS-FACTORIAL HepG2 Assay for human Estrogen Receptor alpha (ERa) (AID 2282970; active means hit-call score of the fitted dose curve at least 0.9, where 1 is the maximum); conditions: HepG2 Attagene TRANS ERa GAL4 reporter, mRNA
Procedure, shortened: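 Reporter mRNA induction after 24 hours, detected by fluorescent RT-PCR and capillary electrophoresis, gives the read-out. Cells are HepG2 transiently transfected with GAL4-UAS reporter transcription units responding to chimeric NR-Gal4. Activity is taken as gain of signal over DMSO baseline.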

[12] = molecular target: X-box-binding protein 1 (Homo sapiens) (UniProt P17861); test: ATG_Xbp1_CIS: Attagene CIS-FACTORIAL HepG2 Assay for human X-box Binding Protein 1 (XBP1) (AID 2282972); conditions: HepG2 XBP1 cis-element reporter, Attagene multiplex; actives raise or lower the signal
Procedure, shortened: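 Read-out: fluorescent reporter mRNA fragments resolved by capillary electrophoresis after RT-PCR. Human HepG2 liver cells carried transfected cis-promoter reporter units and were exposed to chemicals for 24 hours. Gain or loss of signal fitted relative to DMSO baseline.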

[13] = ATG_GAL4_TRANS: Attagene TRANS-FACTORIAL HepG2 Assay for GAL4 (Internal Marker) (AID 2282976; active means hit-call score of the fitted dose curve at least 0.9, where 1 is the maximum); conditions: HepG2 Attagene TRANS GAL4 internal marker reporter
Procedure, shortened: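 RT-PCR/capillary electrophoresis readout of reporter mRNA. HepG2, transient MRTU transfection (GAL4-UAS reporters), 24 h compound exposure. Background-control endpoint, positive direction vs DMSO baseline.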

[14] = molecular target: Glucocorticoid receptor (Homo sapiens) (UniProt P04150); test: ATG_GR_TRANS: Attagene TRANS-FACTORIAL HepG2 Assay for human Glucocorticoid Receptor (GR) (AID 2282978; active means hit-call score of the fitted dose curve at least 0.9, where 1 is the maximum;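 further: activators score as hits since higher reporter transcript over DMSO is fitted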); conditions: HepG2 Attagene TRANS GR reporter, mRNA transcription
Procedure, shortened: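 Exogenous NR-GAL4 fusion activity was assessed through induced GAL4-UAS reporter transcripts in transfected human HepG2 cells, quantified after 24 h by RT-PCR and fluorescent capillary electrophoresis with DMSO as baseline.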

[15] = molecular target: Nuclear receptor subfamily 1 group I member 3 (Homo sapiens) (UniProt Q14994); test: ATG_CAR_TRANS: Attagene TRANS-FACTORIAL HepG2 Assay for human Constitutive Androstane Receptor (CAR) (AID 2282969; active means hit-call score of the fitted dose curve at least 0.9, where 1 is the maximum;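 further: activators raise reporter mRNA above DMSO so AC50 marks induction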); conditions: HepG2 Attagene TRANS-FACTORIAL CAR reporter
Procedure, shortened: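 Signal is reporter mRNA induction relative to DMSO, measured 24 h after dosing by RT-PCR with fluorescent primer extension and capillary electrophoresis. Human HepG2 liver cells carried transiently transfected chimeric NR-Gal4/GAL4-UAS reporter constructs.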

[16] = ATG_TAL_CIS: Attagene CIS-FACTORIAL HepG2 Assay for human TAL Basal Promoter (AID 2282966); conditions: HepG2 Attagene cis-factorial TAL promoter reporter; actives raise or lower the signal;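 further: background control endpoint measuring basal TAL promoter reporter mRNA not a specific factor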
Procedure, shortened: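 HepG2, transient MRTU transfection, 24 h compound exposure; RNA → oligo(dT) RT → PCR → 6-FAM primer extension → HpaI digest → CE fluorescence. Bidirectional curve fit vs DMSO. Background-control readout.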

[17] = ATG_M_19_TRANS: Attagene TRANS-FACTORIAL HepG2 Assay for M19 Transcription Factor (Internal Marker) (AID 2282974; active means hit-call score of the fitted dose curve at least 0.9, where 1 is the maximum); conditions: HepG2 Attagene TRANS-FACTORIAL M19 internal marker reporter
Procedure, shortened: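 Using RT-PCR and capillary electrophoresis, reporter mRNA from transiently transfected human HepG2 cells was quantified following 24 h exposure; activity was fitted in the positive direction against DMSO.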

[18] = molecular target: Estrogen-related receptor gamma (Homo sapiens) (UniProt P62508); test: ATG_ERRg_TRANS: Attagene TRANS-FACTORIAL HepG2 Assay for human Estrogen-Related Receptor gamma (ERRg) (AID 2282977; active means hit-call score of the fitted dose curve at least 0.9, where 1 is the maximum;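 further: hits increase reporter signal over DMSO so potencies reflect activators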); conditions: HepG2 Attagene TRANS reporter, ERRg transactivation
Procedure, shortened: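 Exogenous NR-Gal4 chimera activity was assessed in HepG2 cells bearing transfected GAL4-UAS reporters. After 24 h dosing, total RNA underwent RT-PCR, fluorescent primer extension and HpaI digestion before capillary electrophoresis, with gain of signal scored against DMSO.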

[19] = molecular target: Androgen receptor (Homo sapiens) (UniProt P10275); test: ATG_AR_TRANS: Attagene TRANS-FACTORIAL HepG2 Assay for human Androgen Receptor (AR) (AID 2282973; active means hit-call score of the fitted dose curve at least 0.9, where 1 is the maximum); conditions: HepG2 Attagene TRANS-FACTORIAL AR reporter transcription
Procedure, shortened: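 Readout is reporter transcript abundance, quantified by fluorescent RT-PCR products separated on capillary electrophoresis. Human HepG2 liver cells carried transiently transfected NR-Gal4 chimera plus GAL4-UAS reporter constructs and were dosed for 24 h; activity scored upward versus DMSO.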

[20] = molecular target: Steroid hormone receptor ERR1 (Homo sapiens) (UniProt P11474); test: ATG_ERRa_TRANS: Attagene TRANS-FACTORIAL HepG2 Assay for human Estrogen-Related Receptor alpha (ERRa) (AID 2282971; active means hit-call score of the fitted dose curve at least 0.9, where 1 is the maximum); conditions: HepG2 Attagene TRANS reporter, ERRa transactivation
Procedure, shortened: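 Transfected HepG2, 24 h dosing, ERRa-Gal4 chimera driving GAL4-UAS reporter. Readout: reporter mRNA via RT-PCR plus capillary electrophoresis (fluorescence). Positive direction vs DMSO control.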

Measured: AC50

Sequence of Glucocorticoid receptor (Homo sapiens) (P04150 whole entry, looked up, the tested form may be a part): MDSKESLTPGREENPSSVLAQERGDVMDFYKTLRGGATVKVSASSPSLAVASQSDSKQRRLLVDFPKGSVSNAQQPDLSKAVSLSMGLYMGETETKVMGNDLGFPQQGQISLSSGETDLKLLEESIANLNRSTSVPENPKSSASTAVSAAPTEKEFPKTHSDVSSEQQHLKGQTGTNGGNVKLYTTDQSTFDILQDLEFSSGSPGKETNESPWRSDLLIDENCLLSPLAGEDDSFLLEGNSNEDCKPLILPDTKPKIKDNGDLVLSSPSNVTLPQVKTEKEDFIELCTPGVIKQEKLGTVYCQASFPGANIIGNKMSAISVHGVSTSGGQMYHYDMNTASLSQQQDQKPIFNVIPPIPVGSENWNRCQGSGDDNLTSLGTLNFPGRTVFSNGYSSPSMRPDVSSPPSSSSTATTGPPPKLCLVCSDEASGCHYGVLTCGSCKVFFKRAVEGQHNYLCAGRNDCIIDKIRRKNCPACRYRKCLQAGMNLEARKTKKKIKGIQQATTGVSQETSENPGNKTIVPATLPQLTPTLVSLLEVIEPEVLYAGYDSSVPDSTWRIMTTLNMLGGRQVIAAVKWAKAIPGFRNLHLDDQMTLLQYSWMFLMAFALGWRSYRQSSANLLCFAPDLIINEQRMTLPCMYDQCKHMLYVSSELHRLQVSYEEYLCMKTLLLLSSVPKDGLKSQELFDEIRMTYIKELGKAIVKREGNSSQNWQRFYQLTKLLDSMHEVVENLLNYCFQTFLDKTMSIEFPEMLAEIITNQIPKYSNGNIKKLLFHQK
Sequence of Transcription factor Sp1 (Homo sapiens) (P08047 whole entry, looked up, the tested form may be a part): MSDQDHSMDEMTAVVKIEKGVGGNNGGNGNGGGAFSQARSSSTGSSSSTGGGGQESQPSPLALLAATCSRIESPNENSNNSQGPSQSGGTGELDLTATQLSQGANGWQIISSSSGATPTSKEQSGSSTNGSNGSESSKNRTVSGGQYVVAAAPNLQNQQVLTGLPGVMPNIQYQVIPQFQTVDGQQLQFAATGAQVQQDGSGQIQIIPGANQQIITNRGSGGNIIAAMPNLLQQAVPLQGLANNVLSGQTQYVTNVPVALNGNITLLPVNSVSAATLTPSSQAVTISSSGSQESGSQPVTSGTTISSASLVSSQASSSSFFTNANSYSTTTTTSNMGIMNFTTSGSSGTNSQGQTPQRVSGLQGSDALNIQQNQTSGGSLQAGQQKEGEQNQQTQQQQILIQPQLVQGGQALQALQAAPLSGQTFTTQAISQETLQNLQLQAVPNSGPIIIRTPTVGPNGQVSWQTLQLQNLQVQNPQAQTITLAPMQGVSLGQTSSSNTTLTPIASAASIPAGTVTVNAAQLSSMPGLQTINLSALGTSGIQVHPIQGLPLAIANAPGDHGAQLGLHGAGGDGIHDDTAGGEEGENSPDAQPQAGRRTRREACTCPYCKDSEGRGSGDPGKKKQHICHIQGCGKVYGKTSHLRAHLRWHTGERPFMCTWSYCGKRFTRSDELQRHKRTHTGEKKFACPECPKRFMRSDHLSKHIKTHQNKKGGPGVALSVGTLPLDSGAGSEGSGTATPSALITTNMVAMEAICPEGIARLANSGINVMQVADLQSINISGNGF
Sequence of Estrogen receptor (Homo sapiens) (P03372 whole entry, looked up, the tested form may be a part): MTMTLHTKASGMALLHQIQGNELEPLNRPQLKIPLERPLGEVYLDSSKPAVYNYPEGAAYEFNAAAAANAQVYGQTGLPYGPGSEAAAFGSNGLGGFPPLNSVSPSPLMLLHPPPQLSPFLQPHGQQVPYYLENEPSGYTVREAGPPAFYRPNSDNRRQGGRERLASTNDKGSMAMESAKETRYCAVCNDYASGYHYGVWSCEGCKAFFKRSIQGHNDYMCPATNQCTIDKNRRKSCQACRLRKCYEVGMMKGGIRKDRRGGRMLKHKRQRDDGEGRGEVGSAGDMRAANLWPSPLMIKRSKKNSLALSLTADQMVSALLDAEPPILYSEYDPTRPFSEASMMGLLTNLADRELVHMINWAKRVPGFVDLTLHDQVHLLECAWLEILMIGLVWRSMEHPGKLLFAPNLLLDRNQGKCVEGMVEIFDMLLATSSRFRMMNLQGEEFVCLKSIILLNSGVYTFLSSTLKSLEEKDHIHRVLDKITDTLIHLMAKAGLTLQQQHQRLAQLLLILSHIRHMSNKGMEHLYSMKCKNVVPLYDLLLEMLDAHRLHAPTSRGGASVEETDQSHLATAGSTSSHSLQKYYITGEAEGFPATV
Sequence of Signal transducer and activator of transcription 3 (Homo sapiens) (P40763 whole entry, looked up): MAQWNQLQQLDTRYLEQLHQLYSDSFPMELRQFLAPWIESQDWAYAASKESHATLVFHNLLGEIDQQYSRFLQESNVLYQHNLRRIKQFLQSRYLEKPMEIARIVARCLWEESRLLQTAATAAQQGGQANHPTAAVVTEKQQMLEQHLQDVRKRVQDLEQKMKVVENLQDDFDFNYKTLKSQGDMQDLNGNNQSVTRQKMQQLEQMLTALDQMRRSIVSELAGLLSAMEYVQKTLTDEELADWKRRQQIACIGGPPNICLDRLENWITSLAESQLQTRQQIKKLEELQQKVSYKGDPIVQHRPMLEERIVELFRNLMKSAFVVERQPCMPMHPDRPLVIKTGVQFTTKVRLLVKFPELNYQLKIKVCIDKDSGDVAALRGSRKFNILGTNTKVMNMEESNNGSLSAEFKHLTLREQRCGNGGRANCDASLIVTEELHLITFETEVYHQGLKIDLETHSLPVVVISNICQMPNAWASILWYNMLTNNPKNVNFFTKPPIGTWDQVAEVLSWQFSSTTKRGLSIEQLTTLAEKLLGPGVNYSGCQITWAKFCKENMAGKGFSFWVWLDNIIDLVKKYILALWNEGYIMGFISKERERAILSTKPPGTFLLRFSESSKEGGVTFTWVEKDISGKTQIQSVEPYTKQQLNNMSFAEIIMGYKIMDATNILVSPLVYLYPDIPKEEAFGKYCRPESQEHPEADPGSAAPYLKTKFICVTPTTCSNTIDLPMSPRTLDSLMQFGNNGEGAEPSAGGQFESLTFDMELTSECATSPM
Sequence of Androgen receptor (Homo sapiens) (P10275 whole entry, looked up, the tested form may be a part): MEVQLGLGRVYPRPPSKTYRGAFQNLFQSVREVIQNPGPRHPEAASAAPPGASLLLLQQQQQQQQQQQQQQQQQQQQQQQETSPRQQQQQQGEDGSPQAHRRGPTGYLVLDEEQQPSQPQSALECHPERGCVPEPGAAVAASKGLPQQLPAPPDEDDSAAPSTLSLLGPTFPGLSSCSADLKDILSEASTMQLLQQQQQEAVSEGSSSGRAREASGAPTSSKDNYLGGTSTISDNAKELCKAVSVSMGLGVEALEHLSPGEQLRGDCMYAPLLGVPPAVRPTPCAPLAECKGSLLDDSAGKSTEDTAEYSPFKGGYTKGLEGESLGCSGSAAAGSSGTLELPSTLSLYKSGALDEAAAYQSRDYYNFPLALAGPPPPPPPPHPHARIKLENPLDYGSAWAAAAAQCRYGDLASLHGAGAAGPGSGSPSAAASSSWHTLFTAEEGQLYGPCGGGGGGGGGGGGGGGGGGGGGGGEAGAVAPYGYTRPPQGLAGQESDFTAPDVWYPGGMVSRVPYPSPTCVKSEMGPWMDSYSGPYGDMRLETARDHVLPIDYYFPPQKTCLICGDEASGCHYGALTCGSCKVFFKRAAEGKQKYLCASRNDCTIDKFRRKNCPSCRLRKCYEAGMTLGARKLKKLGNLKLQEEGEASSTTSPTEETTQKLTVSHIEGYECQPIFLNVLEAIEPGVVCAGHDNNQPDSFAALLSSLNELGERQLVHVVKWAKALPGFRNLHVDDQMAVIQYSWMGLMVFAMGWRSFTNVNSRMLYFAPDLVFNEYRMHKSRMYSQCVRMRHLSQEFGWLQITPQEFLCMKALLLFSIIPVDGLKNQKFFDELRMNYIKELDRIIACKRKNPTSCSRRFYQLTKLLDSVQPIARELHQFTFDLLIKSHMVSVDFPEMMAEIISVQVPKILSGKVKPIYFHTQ
Sequence of Nuclear receptor subfamily 1 group I member 3 (Homo sapiens) (Q14994 whole entry, looked up, the tested form may be a part): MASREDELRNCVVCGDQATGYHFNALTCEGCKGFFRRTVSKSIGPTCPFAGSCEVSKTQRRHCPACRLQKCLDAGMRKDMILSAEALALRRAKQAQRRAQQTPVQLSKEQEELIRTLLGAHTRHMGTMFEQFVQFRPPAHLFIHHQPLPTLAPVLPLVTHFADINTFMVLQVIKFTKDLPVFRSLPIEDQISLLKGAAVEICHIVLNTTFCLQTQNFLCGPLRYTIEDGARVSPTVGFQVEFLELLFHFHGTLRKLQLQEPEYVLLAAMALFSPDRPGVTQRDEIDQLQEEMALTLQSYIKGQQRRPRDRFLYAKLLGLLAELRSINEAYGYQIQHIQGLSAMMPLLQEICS
Sequence of X-box-binding protein 1 (Homo sapiens) (P17861 whole entry, looked up, the tested form may be a part): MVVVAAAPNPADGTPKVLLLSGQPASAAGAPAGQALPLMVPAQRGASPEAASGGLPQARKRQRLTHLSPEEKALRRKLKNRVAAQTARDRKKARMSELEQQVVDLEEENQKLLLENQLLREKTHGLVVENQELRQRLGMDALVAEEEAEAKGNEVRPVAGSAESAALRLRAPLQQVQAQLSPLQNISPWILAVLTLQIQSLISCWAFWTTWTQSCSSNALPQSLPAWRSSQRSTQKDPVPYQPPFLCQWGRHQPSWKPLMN
Sequence of Estrogen-related receptor gamma (Homo sapiens) (P62508 whole entry, looked up, the tested form may be a part): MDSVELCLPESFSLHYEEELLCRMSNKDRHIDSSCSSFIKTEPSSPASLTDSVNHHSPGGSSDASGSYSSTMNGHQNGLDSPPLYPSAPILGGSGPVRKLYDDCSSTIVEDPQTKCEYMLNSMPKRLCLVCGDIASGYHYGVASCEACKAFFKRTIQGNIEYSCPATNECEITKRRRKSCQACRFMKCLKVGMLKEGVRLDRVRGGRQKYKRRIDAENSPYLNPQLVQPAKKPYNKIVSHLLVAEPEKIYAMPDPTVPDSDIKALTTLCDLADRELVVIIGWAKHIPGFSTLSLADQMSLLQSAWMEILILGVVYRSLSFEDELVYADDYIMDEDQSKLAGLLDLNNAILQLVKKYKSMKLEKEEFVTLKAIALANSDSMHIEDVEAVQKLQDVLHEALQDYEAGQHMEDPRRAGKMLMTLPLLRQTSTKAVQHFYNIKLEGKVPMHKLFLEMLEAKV

Clc1nc(Cl)nc(Cl)n1
not listed: [15] | [16] | [17] | [18] | [19] | [20]
inactive: all other assays above

CCC(=O)c1ccccc1
not listed: [14] | [16] | [17] | [18] | [19] | [20]
inactive: all other assays above

COc1ccc(OC)c(C=O)c1
not listed: [11] | [15] | [18] | [19] | [20]
inactive: all other assays above

ClC1=C(Cl)[C@]2(Cl)[C@H]3[C@H]([C@H]4C=C[C@H]3C4)[C@@]1(Cl)C2(Cl)Cl
active: [11] 8.38 µM
not listed: [13] | [16] | [18] | [19] | [20]
inactive: all other assays above

Nc1ncc([N+](=O)[O-])s1
not listed: [15] | [16] | [19] | [20]
inactive: all other assays above

CCCCCCCCc1ccc(O)cc1
active: [10] 18.9 µM
inactive: [1] | [2] | [3] | [4] | [5] | [6] | [7] | [8] | [9] | [10] | [15] | [12] | [19] | [17] | [13] | [14]

N#CN=C(N)N
not listed: [9] | [14] | [15] | [17] | [18] | [19] | [20]
inactive: all other assays above

Oc1cccc2cccnc12
active: [10] 67.9 µM
inactive: [1] | [2] | [3] | [4] | [5] | [6] | [7] | [8] | [9] | [10] | [12]

OCC(O)CCl (stereo unspecified)
inactive: [1] | [2] | [3] | [4] | [5] | [6] | [7] | [8] | [10] | [12] | [13]

CC1CN1P(=O)(N1CC1C)N1CC1C (stereo unspecified)
not listed: [1] | [11] | [13] | [14] | [17] | [18] | [19] | [20]
inactive: all other assays above

CC(C)C1CCC(Cc2ccc(Cl)cc2)C1(O)Cn1cncn1 (stereo unspecified)
active: [10] 4.62 µM
not listed: [1] | [19] | [20]
inactive: all other assays above

CC(C)(C)c1cc(O)ccc1O
active: [1] 65.6 µM | [2] 54.6 µM | [3] 179 µM | [7] 138 µM | [8] 119 µM | [11] 33.6 µM | [12] 109 µM
inactive: [4] | [5] | [6] | [14]

Cl/C=C\C[N+]12CN3CN(CN(C3)C1)C2
active: [8] 26 µM
not listed: [1] | [11] | [13] | [14] | [15] | [18]
inactive: all other assays above
